This test relates to VDR:RXRa (NR concentration 270 nM, RXRa partner concentration 90 nM). Description: PBM binding z-score (relative to random genomic background probes); higher = stronger binding; sequences stand for … in GC…GCGATTGACAGCGTAGAATGAAGG
The procedure:
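Protein-binding microarray (Agilent 4x180K custom design, double-stranded 60-nt probes: 5' GC cap, 34-nt variable region, 24-nt constant primer region; full probe sequence given). Purified or IVT nuclear receptor:RXRα heterodimers (3:1 NR:RXRα, mostly 270:90 nM) or homodimers were incubated for 1 h in PBS with 2% milk and no ligand, then detected with Alexa488 antibodies. Fluorescence from o1-orientation probes (~5 replicates averaged) was converted to z-scores against 500 random hg19 background probes. Variable regions are seed direct-repeat (DR0–DR5) sites, all their single-nucleotide variants and half-site ablations.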
As to CCTTTCGGGTCACTCCAGGTTATAGCATCGGAGT, the PBM binding z-score amounted to 4.19.

In turn, AGTCAAAGTTCCCTAGGTAACGTAAGATTCAGCT gave a PBM binding z-score of -0.251.

Regarding GCTCGGAGGAAAAGGTCAGAGCTTTGTCCGTAGA, the PBM binding z-score amounted to 2.14.

Consider ATCTTTAGGTAACAAGTTCAGTGAAAGAGAGGAC, for which the PBM binding z-score is 1.81.

AGTCAAACTTCATCTAGGTAACGTAAGATATGCT displayed a PBM binding z-score of -0.0435.

Sequence GATACAGGGTCAAGGCCGGAGTACGCGTATTGAT gave a PBM binding z-score of 4.38.

Take ACTATTAGTTGAGACTAGGGCAACCGATAGGTTG: the PBM binding z-score was -0.386.

Sequence CCAGCTAGGTCATGGTCAGCTAATCTACAGTATG registered a PBM binding z-score of 1.6.

The sequence TCATATAGGTAAAAGGTGAAAGTCGGTGTGGTAA returned a PBM binding z-score of 1.82.

Turning to TAGCCTAGGTCAGTCAGGGGCCAGTATAGAAAGC, the PBM binding z-score is 0.785.

With GCTAGTTGGACAGTAAAAGGTCACACACCGGTCG, the PBM binding z-score amounted to 3.84.

Sequence CCTAGTTGGTCGGGAGGTCACACACCGGATATGA gave a PBM binding z-score of 3.78.

On to GCTAGTTGGTCAGTGAAAGGTCACACACCGGTCG, for which the PBM binding z-score is 4.14.

In the case of GCTAGCCGGCCATTTGGGTCACTCAATGACGGGC, the PBM binding z-score was 0.203.

Take ATATCAAGGTGATCGTGAGGTCGTTGATACTAAC: the PBM binding z-score stood at 3.33.

With CCACACAGGTGAGAAGGTAACTCAGCCTCGATTA, the PBM binding z-score is 0.0106.

TCTTGTAGATCAGCAGGTTAATAAAGCTGGCCAA registered a PBM binding z-score of 0.526.

In turn, TCATATAGGTAAAAGATGAAAGTCGGTGTGGTAA registered a PBM binding z-score of 0.912.

The sequence ATCGAAAGCTCGAAGGTGAGTATACCCACCCGAA had a PBM binding z-score of -0.463.

For GCTATTAGTTGGAAGGGCAACCGAATGATTCTCG, the PBM binding z-score was -0.223.

The sequence CGTCCAAGGTCAAAGATCAGTGAAGAGATGACGG came in with a PBM binding z-score of 4.44.

The sequence CGTCCAATGTCAAGGTCAGTGAAAGAGACTCGAA gave a PBM binding z-score of 2.08.

With TCTATTAGTTGATTAGCGCAACCGAAACAGCGGA, the PBM binding z-score came to 0.694.

Turning to AGTCAAAGTTCAGGTCGAGGTAACGTAAAGCACG, the PBM binding z-score turned out to be 3.41.

Sequence TCGAGTAGGTTAGGGGCATGCAGAATGGCGTCGA returned a PBM binding z-score of 0.195.

Sequence CCTACTGGGCCATCAGGTCATAGATATCAACGTT registered a PBM binding z-score of 1.25.

CCTACCGGGCCAAGGTCATTGATCAGTCAAAGCA displayed a PBM binding z-score of 3.22.

For the sequence ACTAGCAGGCCAAGGGTCCCTCAAGATTAGTCCG, the PBM binding z-score was -0.454.

Take TTACCAACGTGAAAGGTCGTTGATGCACGCCTTG: the PBM binding z-score was found to be 1.74.

GCATATAGGCAATACAAGGTGAAAGTCCGATTGT: the PBM binding z-score is 0.0245.

As to GCTCGGAGGACAAGGACAGAGCTTTGTCCGTAGA, the PBM binding z-score is -0.798.

Sequence ACTAGCAGGCCAAGTCTGGGTCACTCAAACAAAG had a PBM binding z-score of 0.77.

AGAAAGAGGTTACCAAAGATCAGGGAAACGCTTG yielded a PBM binding z-score of 1.3.

On to CGAACTAGGTCAGATCAGGACAGTGAAGGATGAT, for which the PBM binding z-score was found to be 1.12.

Take GCGACTGGGGCAAAGCAGGTTACGATAAGGTTGG: the PBM binding z-score is 0.0646.

CAAACTACGTCACAGAGGTCAAAGTCCGTGCGTA came in with a PBM binding z-score of 5.85.

In turn, ATCCCTAGGTAAAGTTCAGTGAAAGATCGATAGA yielded a PBM binding z-score of 1.37.

Sequence AGAACGAGGGCACGCTGAGTTGAGAGCAGAGTAG registered a PBM binding z-score of 1.59.

ACGTACGGGTCAACGAGGTTATAGCACGCGTATA registered a PBM binding z-score of 7.49.

As to GCTGCTAGGTCAGGGTGGTCAGCTAACGGGTACG, the PBM binding z-score was determined as 1.25.
